Structures can show the parent of a compound that is named as a salt. ± gives the standard deviation of the averaged measurements. Over roughly 1,700 compounds, “cell number in HSV-1-infected wells relative to infected DMSO wells (H2B-RFP signal)” has its median near 100; the highest 2% begin near 140. What follows is part of a selection rich in the highest values, with near analogues and random picks from the rest.
Test system: A549 infected with HSV-1
Experiment: cell number in HSV-1-infected wells relative to infected DMSO wells (H2B-RFP signal); higher = more surviving cells (uninfected or antiviral-protected wells give about 200%; low = toxicity)
Conditions: 10 µM; 48 h; MOI: 0.1
Description: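 Selleck FDA-approved library (L1300) screened in duplicate at 10 µM on A549 H2B-mRuby cells in 384-well plates, infected with HSV-1 strain 17 YFP-ICP4 at MOI 0.1 one hour before drug addition. Imaged after 2 days at 37°C. Cell growth (H2B-RFP) and infection (ICP4-YFP) are expressed as % of DMSO-treated wells. Hits: growth >90% and infection <20% of DMSO.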

Row | Structure (SMILES) | cell number in HSV-1-infected wells [%]
1 | O=C(c1ccc(F)cc1)C1CCN(CCn2c(=O)[nH]c3ccccc3c2=O)CC1 [Ketanserin] | 124.4 ± 0.22
2 | COc1cc(NC(C)CCCN)c2ncccc2c1 (configuration not stated) [Primaquine Diphosphate] | 118 ± 8
3 | Cc1cccc(C)c1OCC(=O)N[C@@H](Cc1ccccc1)[C@@H](O)C[C@H](Cc1ccccc1)NC(=O)[C@H](C(C)C)N1CCCNC1=O [Lopinavir] | 85.9 ± 22
4 | NCCNc1ccc(NCCN)c2c1C(=O)c1ccncc1C2=O [Pixantrone Maleate] | 36.1 ± 10
5 | O=C1Nc2ccc(Cl)cc2[C@@](C#CC2CC2)(C(F)(F)F)O1 [Efavirenz] | 10.6 ± 3.5
6 | CCOC(CN1CCN(CC(C)C(=O)c2ccccc2)CC1)c1ccccc1 (configuration not stated) [Eprazinone 2HCl] | 108.9 ± 1
7 | CC1=C(/C=C/C(C)=C/C=C/C(C)=C\C(=O)O)C(C)(C)CCC1 [Isotretinoin] | 98.64 ± 0.63
8 | COc1ccc2c(c1)c(CC(=O)O)c(C)n2C(=O)c1ccc(Cl)cc1 [Indometacin Sodium] | 69.9 ± 22
9 | COc1ccc2c(c1)c(CC(=O)O)c(C)n2C(=O)c1ccc(Cl)cc1 [Indomethacin] | 119 ± 12
10 | COc1ccc(NC(=O)c2ccc(C(=N)N(C)C)cc2)c(C(=O)Nc2ccc(Cl)cn2)c1 [Betrixaban] | 150 ± 40
11 | COc1ccc(NC(=O)c2ccc(C(=N)N(C)C)cc2)c(C(=O)Nc2ccc(Cl)cn2)c1 [Betrixaban maleate] | 130 ± 48
12 | CCCOC(C(=O)OC1CCN(C)CC1)(c1ccccc1)c1ccccc1 [Propiverine hydrochloride] | 102 ± 5
13 | COC(=O)c1ccc2c(C(=Nc3ccc(N(C)C(=O)CN4CCN(C)CC4)cc3)c3ccccc3)c(O)[nH]c2c1 [Nintedanib Ethanesulfonate Salt] | 91.8 ± 4.1
14 | CC(C)OC(=O)CCC/C=C\C[C@@H]1[C@@H](/C=C/C(F)(F)COc2ccccc2)[C@H](O)C[C@@H]1O [Tafluprost] | 83.4 ± 27
15 | CC#CCn1c(N2CCC[C@@H](N)C2)nc2c1c(=O)n(Cc1nc(C)c3ccccc3n1)c(=O)n2C [Linagliptin] | 95.4 ± 6.9
16 | NC(=O)c1ccc(I)c([N+](=O)[O-])c1 [Iniparib (BSI-201)] | 66.8 ± 6.8
17 | Cc1c(C(N)=O)cc([N+](=O)[O-])cc1[N+](=O)[O-] [Dinitolmide] | 145 ± 18
18 | NC(=O)c1cc(N2CC2)c([N+](=O)[O-])cc1[N+](=O)[O-] | 74.6 ± 11
19 | C#Cc1cccc(Nc2ncnc3cc4c(cc23)OCCOCCOCCO4)c1 [Icotinib] | 113 ± 1.4
20 | CCCCCCCCN=c1ccn(CCCCCCCCCCn2ccc(=NCCCCCCCC)cc2)cc1 [Octenidine Dihydrochloride] | 14.6 ± 4.9
21 | CC(=O)OCC(CCn1cnc2cnc(N)nc21)COC(C)=O [Famciclovir] | 104 ± 3.7

Row | Structure (SMILES) | cell number in HSV-1-infected wells [%]
22 | Nc1nc(O)c2ncn(CCC(CO)CO)c2n1 [Penciclovir] | 205 ± 4.4
23 | OC[C@H]1O[C@@H](O[C@@H]2[C@@H](CO)OC(O)(CO)[C@H]2O)[C@H](O)[C@@H](O)[C@H]1O (mixture of isomers) [Lactulose] | 115 ± 1.3
24 | CN1CCC(OC(c2ccccc2)c2ccccc2)CC1 [Diphenylpyraline HCl] | 98.9 ± 17
25 | C(=C\c1ccccc1)/CN1CCN(C(c2ccccc2)c2ccccc2)CC1 [Cinnarizine] | 117 ± 4.5
26 | CN1CCN(C(c2ccccc2)c2ccccc2)CC1 [Cyclizine 2HCl] | 153 ± 28
27 | C[N+](C)(C)CCO.O=C([O-])C(O)C(O)C(=O)O (configuration not stated) [Choline bitartrate] | 124 ± 12
28 | COc1cc(C2Oc3cc([C@H]4Oc5cc(O)cc(O)c5C(=O)[C@@H]4O)ccc3OC2CO)ccc1O (some centres not stated) [Silibinin] | 95.4 ± 7
29 | C=C[C@@H]1C[C@]1(NC(=O)[C@@H]1C[C@@H](Oc2ncc(OC)c3ccc(Cl)cc23)CN1C(=O)[C@@H](NC(=O)OC(C)(C)C)C(C)(C)C)C(=O)NS(=O)(=O)C1CC1 [Asunaprevir] | 94.5 ± 22
30 | CCCCc1nc(C)c(CC(=S)N(C)C)c(=O)n1Cc1ccc(-c2ccccc2-c2nnn[nH]2)cc1 [Fimasartan] | 88.2 ± 16
31 | Cc1cn(-c2cc(NC(=O)c3ccc(C)c(Nc4nccc(-c5cnccn5)n4)c3)cc(C(F)(F)F)c2)cn1 [Radotinib] | 64.4 ± 25
32 | N[C@@H](Cc1c[nH]c2ccc(O)cc12)C(=O)O [5-hydroxytryptophan (5-HTP)] | 121 ± 13
33 | O=C(O)c1ccc(NC(=O)[C@H](Cc2ccc(O)cc2)NC(=O)c2ccccc2)cc1 [Bentiromide] | 101 ± 29
34 | C=C(c1ccc(C(=O)O)cc1)c1cc2c(cc1C)C(C)(C)CCC2(C)C [Bexarotene] | 85.7 ± 8.3
35 | CC1(C)CCC(C)(C)c2cc(NC(=O)c3ccc(C(=O)O)cc3)ccc21 [Tamibarotene] | 143 ± 7.9
36 | CCN(CC)C(=O)N1CCN(C)CC1 [Diethylcarbamazine citrate] | 89.5 ± 22
37 | NC(=NCCCCCCN=C(N)N=C(N)Nc1ccc(Cl)cc1)N=C(N)Nc1ccc(Cl)cc1 [Chlorhexidine?2HCl] | 9.11 ± 0.6
38 | Nc1nc(Cl)nc2c1ncn2[C@H]1C[C@H](O)[C@@H](CO)O1 [Cladribine] | 42.1 ± 4.5
39 | Cc1cn([C@@H]2C[C@@H](O)[C@H](CO)O2)c(=O)[nH]c1=O [Telbivudine] | 102 ± 8.7
40 | O=c1[nH]c(=O)n([C@H]2C[C@H](O)[C@@H](CO)O2)cc1F [Floxuridine] | 53.3 ± 3.6
41 | Nc1ncn([C@@H]2O[C@H](CO)[C@@H](O)[C@H]2O)c(=O)n1 [Azacitidine] | 98.3 ± 4.2
42 | O=c1[nH]c(=O)n([C@H]2C[C@H](O)[C@@H](CO)O2)cc1I [Idoxuridine] | 175.6 ± 1.1

Row | Structure (SMILES) | cell number in HSV-1-infected wells [%]
43 | Nc1ncn([C@H]2C[C@H](O)[C@@H](CO)O2)c(=O)n1 [Decitabine] | 166 ± 12
44 | CC[C@H](C)C(=O)O[C@H]1C[C@H](O)C=C2C=C[C@H](C)[C@H](CC[C@@H](O)C[C@@H](O)CC(=O)O)[C@H]21 [Pravastatin sodium] | 95.3 ± 16
45 | NC(=O)c1cn(Cc2c(F)cccc2F)nn1 [Rufinamide] | 120 ± 12
46 | C[C@H]1CNCCCN1S(=O)(=O)c1cccc2cncc(F)c12 [Ripasudil (K-115) hydrochloride dihydrate] | 114 ± 7
47 | N#Cc1cc(-c2n[nH]c(-c3ccncc3)n2)ccn1 [Topiroxostat] | 111 ± 12
48 | Cc1ncc([N+](=O)[O-])n1CC(C)O (configuration not stated) [Secnidazole] | 99.4 ± 14
49 | NS(=O)(=O)c1cc2c(cc1Cl)N=CNS2(=O)=O [Chlorothiazide] | 114 ± 25
50 | C1N2CN3CN1CN(C2)C3 [Methenamine] | 124 ± 25
51 | COc1ccc2cc(CCC(C)=O)ccc2c1 [Nabumetone] | 97.7 ± 6.2
52 | CN1CCN(CCCN2c3ccccc3Sc3ccc(C(F)(F)F)cc32)CC1 [Trifluoperazine 2HCl] | 57.5 ± 10
53 | OCCN1CCN(CCCN2c3ccccc3Sc3ccc(Cl)cc32)CC1 [Perphenazine] | 86.76 ± 0.7
54 | CN1CCN(CCCN2c3ccccc3Sc3ccc(Cl)cc32)CC1 [Prochlorperazine Dimaleate] | 163 ± 4.8
55 | CN1CCN(CCCN2c3ccccc3Sc3ccc(Cl)cc32)CC1 [Prochlorperazine dimaleate salt] | 124 ± 49
56 | CC(C)C(=O)OCC(=O)[C@@]12O[C@H](C3CCCCC3)O[C@@H]1C[C@H]1[C@@H]3CCC4=CC(=O)C=C[C@]4(C)[C@H]3[C@@H](O)C[C@@]12C [Ciclesonide] | 120 ± 13
57 | Cc1onc(-c2c(F)cccc2Cl)c1C(=O)N[C@@H]1C(=O)N2[C@@H]1SC(C)(C)[C@@H]2C(=O)O [Flucloxacillin sodium] | 111 ± 11
58 | Cc1onc(-c2c(Cl)cccc2Cl)c1C(=O)N[C@@H]1C(=O)N2[C@@H]1SC(C)(C)[C@@H]2C(=O)O [Dicloxacillin Sodium] | 146 ± 32
59 | Cc1onc(-c2ccccc2Cl)c1C(=O)N[C@@H]1C(=O)N2[C@@H]1SC(C)(C)[C@@H]2C(=O)O [Cloxacillin Sodium] | 114 ± 15
60 | C[C@]12CC[C@@H]3c4ccc(O)cc4C[C@@H](CCCCCCCCC[S+]([O-])CCCC(F)(F)C(F)(F)F)[C@H]3[C@@H]1CC[C@@H]2O (some centres not stated) [Fulvestrant] | 74.6 ± 24
61 | C[C@@H](O)[C@H]1C(=O)N2C(C(=O)O)=C(S[C@@H]3CN[C@H](CNS(N)(=O)=O)C3)[C@H](C)[C@H]12 [Doripenem] | 124 ± 13
62 | C[C@@H](O)[C@H]1C(=O)N2C(C(=O)O)=C(S[C@@H]3CN[C@H](CNS(N)(=O)=O)C3)[C@H](C)[C@H]12 [Doripenem Hydrate] | 98.3 ± 14
